Source: PubChem
A selection: hits, their analogues and other compounds. The true share with any hit is near 3.8%.
Y pestis TopoI: Yersinia pestis topoisomerase I inhibitors, primary screen, biochemical, cleavage product accumulation, plate reader, single point | actives 0.064% (n = 360,000) | DNA topoisomerase I (Yersinia pestis CO92) | activity, % at 10 µM | Y. pestis Topo-I cleavage product accumulation; in the data active means activity above about 50%, passing the limit was not always enough
Mtb hypoxia inh: PubChem AID 1159583 | M. tuberculosis hypoxia-regulated fluorescent reporter, fluorescence | fluorescence inhibition, % (concentration not given with the values) | actives 0.1% (n = 300,000); in the data active means fluorescence inhibition mostly above about 23%, no sharp cut-off; inactive means mostly below about 17%
PrPC surface inh: inhibitors of human cell surface prion protein PrPC, primary screen, cell-based, TR-FRET | Major prion protein (Homo sapiens), P04156 | TR-FRET read-out | inhibition, % at 13.8 µM | actives 0.43% (n = 370,000) | AID 720596, 2013; in the data active means inhibition above about 24%; further: 0% = median of the test wells and 100% = reference compound wells
GDH-TPI inh: GDH-TPI coupling enzyme inhibitors, primary screen, artefact control for M. tuberculosis FBA inhibitor project, biochemical, absorbance, full deck. GDH-TPI coupled enzyme counterscreen, NADH absorbance. actives 1.2% (n = 360,000). inhibition, % at 4.8 µM; in the data active means inhibition above about 30%;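 further: 0% = DMSO wells and 100% = wells lacking the enzyme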
Mtb FBA inh: Mtb FBA enzyme inhibitors, primary screen, biochemical, fluorescence, strain H37Rv. Fructose-bisphosphate aldolase (Mycobacterium tuberculosis (strain ATCC 25618 / H37Rv)), …. purified M. tuberculosis FBA, fluorescence read-out. inhibition, % at 1 µM. actives 2.3% (n = 360,000); in the data active means inhibition above about 27%;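 further: 0% = vehicle and 100% = reference inhibitor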
Target sequence (P9WQA3 whole entry, looked up): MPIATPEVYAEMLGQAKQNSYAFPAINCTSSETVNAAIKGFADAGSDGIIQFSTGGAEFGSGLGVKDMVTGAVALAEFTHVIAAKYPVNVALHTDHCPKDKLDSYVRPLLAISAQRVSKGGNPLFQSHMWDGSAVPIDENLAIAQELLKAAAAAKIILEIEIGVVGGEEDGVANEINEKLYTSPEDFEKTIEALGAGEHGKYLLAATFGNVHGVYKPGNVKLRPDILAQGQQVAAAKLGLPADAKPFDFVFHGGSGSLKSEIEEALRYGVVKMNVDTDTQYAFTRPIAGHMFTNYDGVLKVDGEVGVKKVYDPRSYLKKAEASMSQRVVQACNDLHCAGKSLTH
PrP 5UTR inh: inhibition of PrP 5' UTR reporter expression; inhibition, % (test concentration not listed); actives 0.35% (n = 340,000); cell-based PrP 5' UTR mRNA reporter, plate reader; in the data active means inhibition above about 52%; further: 0 = median of the neutral control wells
PrP UTR cherry: prion 5' UTR mRNA inhibition, cherry-pick retest. shares compounds with PrP 5UTR inh. cell-based prion protein 5' UTR reporter, plate reader. inhibition, % at 2.5 µM. actives 48% (n = 1,100); in the data active means inhibition above about 54%
The depositor's hits bear a star; ? = inconclusive; . = no result shown; + = active, no number; ! = not active in a repeat.

SMILES | Y pestis TopoI | Mtb hypoxia inh | PrPC surface inh | GDH-TPI inh | Mtb FBA inh | PrP 5UTR inh | others
O=C(O)CCCNC(=O)C(=Cc1ccccc1F)NC(=O)c1ccccc1 | . | -3.3 | . | . | . | .
NN=C1CCCc2nonc21 | . | 11.6 | . | . | . | .
COc1cc(C(C)=NNC(=O)CSc2nnc(C)s2)ccc1O | . | 18.4 | . | . | . | .
O=C(C1=NN[C@@H]2C(=O)N(c3cccc(F)c3)C(=O)[C@H]12)c1cnccn1 | 2.9 | 12.1 | -6.7 | 10.2 | 2.3 | -88.7
COc1ccc(/C=N\NC(=O)C2C(=O)NCC2c2ccccc2)cc1O (stereo unspecified) | -8.9 | . | -1.3 | 4.8 | 2.8 | 71.3* | PrP UTR cherry=-48.3
Nc1ccc2oc(-c3cccc4ccccc34)nc2c1 | -3.1 | 12.0 | 2.6 | 12.9 | 5.8 | 51.5* | PrP UTR cherry=64.8*
CC[C@H](C)NC(=O)CCCCCn1c(=S)[nH]c2c([nH]c3ccc(OC)cc32)c1=O | -4.5 | . | -0.6 | 2.2 | 4.1 | 66.2* | PrP UTR cherry=-15.1
C=CCN(CC=C)S(=O)(=O)c1ccc(NC(=S)NC(=O)/C=C/c2ccccc2)cc1 | -2.2 | . | 2.0 | 31.1* | 1.9 | 59.1* | PrP UTR cherry=-9.4
CCOc1ccc(NC(=O)CN(C)C(=O)C2CCCC2)cc1OCC | -11.1 | 5.0 | 7.3 | -6.4 | -2.7 | 82.7* | PrP UTR cherry=-12.9
Cc1ccc(C(=O)N(CC(=O)NC2CCCC2)c2ccccc2C)s1 | -5.6 | 10.0 | 8.0 | -1.9 | 3.5 | 28.4
CCOc1ccc(S(=O)(=O)Nc2cc(OC)ccc2OC)cc1 | -1.6 | 11.7 | 15.9 | -9.6 | -1.1 | 59.8* | PrP UTR cherry=87.9*
C[C@@]12CCC=CC1C(c1ccc3ccccc3c1)N(Cc1ccccc1)C2=O (stereo partly specified) | . | -3.3 | . | . | . | .
C=C(C)C1CC=C(C)C(=NNC(=O)CNc2cccc3ccccc23)C1 (stereo unspecified) | . | -7.7 | . | . | . | .
COc1ccc(-c2nc(C#N)c(N3CCC(C(N)=O)CC3)o2)cc1 | -1.7 | . | 0.9 | 16.2 | + | -5.7
Cc1cc(C(F)(F)F)c2c(C)nn(CCc3nn[nH]n3)c2n1 | 5.8 | 7.1 | 3.7 | -7.6 | 25.9 | -11.1
CCOc1ccc(OCC(=O)Nc2nccs2)cc1 | 9.7 | 10.0 | . | 7.6 | 3.0 | 57.9* | PrP UTR cherry=37.2
CN(C)c1ccc(NC(=S)c2ccccn2)cc1 | 3.3 | 16.0 | -4.5 | 3.5 | 1.9 | 82.6* | PrP UTR cherry=80.1*
C[C@]12CCC(O)CC1CCC1C2CC[C@]2(C)C(=O)CCC12 (stereo partly specified) | . | -2.0 | . | . | . | .
N/C(=N\OC(=O)c1ccc(Cl)cc1Cl)c1ccccn1 | 0.4 | 12.2 | 2.6 | -0.3 | 1.7 | 79.3* | PrP UTR cherry=54.7*
C[C@H]1CCC/C=C/[C@@H]2C[C@H](O)C[C@H]2[C@H](O)[C@H](S(=O)c2ccc(O)cc2)CC(=O)O1 (stereo partly specified) | -0.7 | . | 88.9* | 1.7 | -0.3 | 86.0* | PrP UTR cherry=69.3*
C=CCC(CC(=O)NC(CO)Cc1ccccc1)C(=O)NC(COC(=O)C(CC=C)Cc1ccc(F)cc1)Cc1c[nH]c2ccccc12 (stereo unspecified) | . | 36.2*! | . | . | . | .
C(=NN1CCOCC1)c1cn(-c2ccccc2)nc1-c1ccccc1 | . | 6.0 | . | . | . | .
ON=C1CCC(=NO)c2nn(-c3ccccc3)nc21 | . | -74.4 | . | . | . | .
COC(=O)c1ccc(C=Nn2cnnc2)cc1 | . | -2.6 | . | . | . | .
CC(=NNC(=O)COc1ccccc1)c1ccc(O)cc1 | . | 11.1 | . | . | . | .
COc1ccc(OC)c(-c2nc(C(=O)NCCCN3CCOCC3)cc3c2[nH]c2ccccc23)c1 | 20.5 | . | -5.2 | 14.7 | 5.6 | 54.0* | PrP UTR cherry=0.6
CCCCc1nc2ccccc2c(NC(=O)CN2CCCC2)c1CCC | 5.7 | 5.2 | 6.2 | 10.8 | 1.4 | -26.5
COc1cc(/C=C/C(=O)Nc2nnc(C(C)(C)C)s2)cc(OC)c1OC | 22.3 | -8.7 | -5.7 | 24.4 | 12.7 | -34.7
Cc1ccc(C(=O)Nc2ccc3c(c2)OCCO3)c(C)c1 | -3.7 | -1.5 | 5.6 | 13.9 | -2.3 | 70.8* | PrP UTR cherry=?
CC(C)OC(=O)c1cc(C(=O)c2cc(Cl)ccc2O)coc1=N | -0.3 | -6.4 | -1.0 | 10.1 | 1.9 | -25.0
